Consider 37 molecules from PubChem BioAssay (EPA / NIEHS).

“And” between values parts separate entries of the source, which are not always exact repeats. Equal values may be shown once. Results filed as inconclusive are left out. The source made the active and inactive calls. How the source made its calls: active means hit-call score of the fitted dose curve at least 0.9, where 1 is the maximum; inconclusive means response in the unintended direction; inactive means score below 0.9.

Sequence of Cellular tumor antigen p53 (Homo sapiens) (P04637 whole entry, looked up): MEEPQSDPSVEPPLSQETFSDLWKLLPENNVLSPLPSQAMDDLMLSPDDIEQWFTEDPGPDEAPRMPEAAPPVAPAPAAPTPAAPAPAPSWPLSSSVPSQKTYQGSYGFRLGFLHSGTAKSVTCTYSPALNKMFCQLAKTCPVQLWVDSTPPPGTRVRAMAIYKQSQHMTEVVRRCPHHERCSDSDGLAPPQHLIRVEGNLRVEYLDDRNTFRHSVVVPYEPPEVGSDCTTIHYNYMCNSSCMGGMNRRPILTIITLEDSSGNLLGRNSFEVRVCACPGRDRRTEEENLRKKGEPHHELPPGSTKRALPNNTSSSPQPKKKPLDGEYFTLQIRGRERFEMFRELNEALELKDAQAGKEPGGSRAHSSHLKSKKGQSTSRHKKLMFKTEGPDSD

Test system in one assay: not listed separately
Description: TOX21_p53_BLA_p5_viability: Viability Assessment in the Tox21 HCT-116 p53 Agonism Beta-lactamase Assay, Phase 5 (AID 2283600). In a few lines:
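After the 460/530 nm beta-lactamase measurement, the wells received an ATP-detection luciferase reagent; signal was read 30 min later at RT. Compound treatment lasted 16 h on cells pre-incubated 5 h post-seeding.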
As to `COc1cccc([C@H](O)C2CCN(CCc3ccc(F)cc3)CC2)c1OC`, the molecule was called inactive.

`Oc1ccc2ccccc2c1`: the molecule was classed as inactive.

For the molecule `Cc1oc2c(NC(=O)c3c(Cl)cccc3Cl)cccc2c1C(C)(C)O`, the molecule was called inactive.

Regarding `c1ccc2ccccc2c1`, the molecule was called inactive.

`O=C(O)Cn1c(=O)n(Cc2ccc(Br)cc2F)c(=O)c2ccc(Cl)cc21`: the result was inactive.

For the molecule `O=c1[nH]sc2ccccc12`, the result was inactive.

For `CCCCCCCCCCCO`, the outcome was inactive.

For orientation: AC50 means the concentration giving half of the maximal activity seen. `CN(C)c1ccc(C(=C2C=CC(=[N+](C)C)C=C2)c2ccc(N(C)C)cc2)cc1`: the concentration at half-maximal activity (AC50) is 46.1 µM (active) and 27 µM (active) and 14.5 µM (active).

With `Cc1ncc(CO)c(CO)c1O`, the outcome was inactive.

Turning to `CCOC(=O)O[C@H](C)OC(=O)c1ccc2c(c1)cc(C(=O)NC1CCN(C(C)C)CC1)n2Cc1cc(-c2ccc(Cl)s2)on1`, the AC50 was 72.9 µM (active).

On to `CC(O)CC(C)(C)O` (stereo not drawn), for which the call was inactive.

Take `CC1=CC(=O)/C(=C(/C)O)C(=O)O1`: the result was inactive.

In the case of `c1ccc(C[n+]2cccc3ccccc32)cc1`, the call was inactive.

`CC(C)(C)c1cc(/C=C2\SC(N)=NC2=O)cc(C(C)(C)C)c1O`: the AC50 is 76.4 µM (active).

On to `Cc1ccc(C(C)C)cc1`, for which the molecule was classed as inactive.

Take `CCCCOC(=O)CC(CC(=O)OCCCC)(OC(C)=O)C(=O)OCCCC`: the result was inactive.

On to `CCCCCCCCCCCCO`, for which the call was inactive.

As to `OCCO`, the result was inactive.

For `CCCC(=O)OCCC(C)C`, the outcome was inactive.

In the case of `O=c1ccc2ccccc2o1`, the call was inactive.

With `Cc1cc2c(cc1C(F)(F)F)N(C(=O)Nc1ccc(Oc3cccnc3C)nc1)CC2`, the outcome was inactive.

For the molecule `CC[C@@H]1C[C@H](N(Cc2cc(C(F)(F)F)cc(C(F)(F)F)c2)C(C)=O)c2cc(C(F)(F)F)ccc2N1C(=O)OC(C)C`, the call was inactive.

As for `O=C1O[C@H]([C@@H](O)CO)C(O)=C1O`, the result was inactive.

On to `Cc1occc1C(=O)Nc1ccc(C(=O)N2CCC(F)(F)/C(=C\C(=O)N3CCC(N4CCCCC4)CC3)c3ccccc32)cc1`, for which the molecule was classed as inactive.

Turning to `CN1C(=O)CC[C@H]1c1cccnc1`, the result was inactive.

`O=C=NCCCCCCN=C=O`: the call was inactive.

Take `O=C(O)c1ccccc1C(=O)OCc1ccccc1`: the molecule was classed as inactive.

Another assay deals with Cellular tumor antigen p53 (Homo sapiens) (UniProt P04637). The assay can be described thus: TOX21_p53_BLA_p4_ratio: Tox21 HCT-116 p53 Agonism Beta-lactamase Assay, Ratio, Phase 4 (AID 2283601). In a few lines:
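HCT-116 p53 beta-lactamase reporter cells (4000/well) preincubated 5 h, then compound (217-fold dilution of DMSO stock) for 16 h at 37C. CCF4-AM substrate added 2 h at room temperature; 460/530 nm emission ratio fitted upward versus DMSO.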
Regarding `OC12N=C(c3ccccc3)SC1Cc1cc(Cl)ccc12` (stereo not drawn), the AC50 was 86.6 µM (active).

With `Oc1ccc2ccccc2c1`, the result was inactive.

Regarding `CCCCCCCCN(C)CCCCCCCC`, the outcome was inactive.

For `CCCCCCCC[Si](OCC)(OCC)OCC`, the result was inactive.

In the case of `Clc1cc(Cl)c2c(c1)N=C1CCCCCN1C2`, the result was inactive.

On to `c1ccc2ccccc2c1`, for which the result was inactive.

Take `O=C(O)Cn1c(=O)n(Cc2ccc(Br)cc2F)c(=O)c2ccc(Cl)cc21`: the result was inactive.

For the molecule `O=c1[nH]sc2ccccc12`, the result was inactive.

As for `CN(C)c1ccc(C(=C2C=CC(=[N+](C)C)C=C2)c2ccc(N(C)C)cc2)cc1`, the AC50 was 52.5 µM (active) and 51.7 µM (active) and 30.8 µM (active).

Take `CCO[Si](CCCNC(N)=O)(OCC)OCC`: the outcome was inactive.

For `Cc1ncc(CO)c(CO)c1O`, the outcome was inactive.

Turning to `CC(O)CC(C)(C)O` (stereo not drawn), the result was inactive.

`CC1=CC(=O)/C(=C(/C)O)C(=O)O1`: the outcome was inactive.

As to `C[C@]12CC[C@@H]3c4ccc(O)cc4CC[C@H]3[C@@H]1CC[C@H]2O`, the half-maximal activity concentration (AC50) is 26.2 µM (active).

On to `c1ccc(C[n+]2cccc3ccccc32)cc1`, for which the outcome was inactive.

For `CC(C)(C)c1cc(/C=C2\SC(N)=NC2=O)cc(C(C)(C)C)c1O`, the AC50 is 62.3 µM (active).

As to `CC[C@H](NC(=O)c1cc(F)ccc1NS(=O)(=O)c1cccc2cccnc12)c1ccccc1`, the AC50 is 67.2 µM (active).

Consider `Cc1ccc(C(C)C)cc1`, for which the outcome was inactive.

Consider `CCCCOC(=O)CC(CC(=O)OCCCC)(OC(C)=O)C(=O)OCCCC`, for which the outcome was inactive.

Consider `CCCCCCCCCCCCO`, for which the outcome was inactive.

As to `OCCO`, the result was inactive.

On to `O=c1ccc2ccccc2o1`, for which the result was inactive.

Regarding `O=C(O)c1ccccc1-n1cc(C(=O)O)c(=O)c2cc(Nc3c(F)cc(F)cc3Cl)c(Cl)cc21`, the outcome was inactive.

Take `Cc1cc2c(cc1C(F)(F)F)N(C(=O)Nc1ccc(Oc3cccnc3C)nc1)CC2`: the result was inactive.

Turning to `CC[C@@H]1C[C@H](N(Cc2cc(C(F)(F)F)cc(C(F)(F)F)c2)C(C)=O)c2cc(C(F)(F)F)ccc2N1C(=O)OC(C)C`, the outcome was inactive.

On to `O=C1O[C@H]([C@@H](O)CO)C(O)=C1O`, for which the outcome was inactive.

Turning to `CC(C)(O)c1ccc(CNC(=O)c2cccnc2Oc2ccc3nonc3c2)cc1`, the result was inactive.

With `CN1C(=O)CC[C@H]1c1cccnc1`, the result was inactive.

On to `O=C=NCCCCCCN=C=O`, for which the outcome was inactive.

On to `O=C(O)c1ccccc1C(=O)OCc1ccccc1`, for which the result was inactive.

Test system in another assay: not listed separately
Description: Tanguay_ZF_120hpf_MORT_legacy: (Legacy) Oregon State University Tanguay Lab 120 Hour Post-fertilization zebrafish Assay for Mortality (AID 2283633).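 On AC50: fitted as increase in binary mortality versus DMSO negative control.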 In outline:
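Static waterborne exposure from 6 to 120 hpf at 28C of single dechorionated wild-type (5D) embryos per well, 0.64% DMSO final. Death recorded present/absent by brightfield at 24 and 120 hpf.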
For `COc1cccc([C@H](O)C2CCN(CCc3ccc(F)cc3)CC2)c1OC`, the call was inactive.

Turning to `CCCCCCCCN(C)CCCCCCCC`, the outcome was inactive.

`Cc1oc2c(NC(=O)c3c(Cl)cccc3Cl)cccc2c1C(C)(C)O`: the AC50 was 26 µM (active).

In the case of `CCCCCCCC[Si](OCC)(OCC)OCC`, the molecule was classed as inactive.

In the case of `Clc1cc(Cl)c2c(c1)N=C1CCCCCN1C2`, the call was inactive.

With `O=C(O)Cn1c(=O)n(Cc2ccc(Br)cc2F)c(=O)c2ccc(Cl)cc21`, the result was inactive.

On to `CCO[Si](CCCNC(N)=O)(OCC)OCC`, for which the molecule was classed as inactive.

As to `COCC(C)OCC(C)OCC(C)O` (stereo not drawn), the outcome was inactive.

As to `CC(O)CC(C)(C)O` (stereo not drawn), the molecule was called inactive.

As for `C[C@]12CC[C@@H]3c4ccc(O)cc4CC[C@H]3[C@@H]1CC[C@H]2O`, the call was inactive.

With `c1ccc(C[n+]2cccc3ccccc32)cc1`, the molecule was called inactive.

On to `CCCCOC(=O)CC(CC(=O)OCCCC)(OC(C)=O)C(=O)OCCCC`, for which the outcome was inactive.

Regarding `CCCCCCCCCCCCO`, the result was inactive.

Regarding `O=C(O)c1ccccc1-n1cc(C(=O)O)c(=O)c2cc(Nc3c(F)cc(F)cc3Cl)c(Cl)cc21`, the result was inactive.

For `CC[C@@H]1C[C@H](N(Cc2cc(C(F)(F)F)cc(C(F)(F)F)c2)C(C)=O)c2cc(C(F)(F)F)ccc2N1C(=O)OC(C)C`, the call was inactive.

Regarding `CC(C)(O)c1ccc(CNC(=O)c2cccnc2Oc2ccc3nonc3c2)cc1`, the call was inactive.
